Screen size: about 310,000 compounds; about 14,000 (4.5%) showed an effect of 50% or more. The effect is printed as a negative number. The sample as a whole holds a higher share of strong results than the screen did.
Target: human ether-à-go-go-related gene (hERG) potassium channel (human, UniProt Q12809)
Experiment: primary screen, population patch clamp on CHO cells stably expressing hERG; higher = less effect of the substance
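Also: peak tail current of the secondary pulse compared with the same well before compound.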

Sequence of human ether-à-go-go-related gene (hERG) potassium channel (Q12809 whole entry, looked up): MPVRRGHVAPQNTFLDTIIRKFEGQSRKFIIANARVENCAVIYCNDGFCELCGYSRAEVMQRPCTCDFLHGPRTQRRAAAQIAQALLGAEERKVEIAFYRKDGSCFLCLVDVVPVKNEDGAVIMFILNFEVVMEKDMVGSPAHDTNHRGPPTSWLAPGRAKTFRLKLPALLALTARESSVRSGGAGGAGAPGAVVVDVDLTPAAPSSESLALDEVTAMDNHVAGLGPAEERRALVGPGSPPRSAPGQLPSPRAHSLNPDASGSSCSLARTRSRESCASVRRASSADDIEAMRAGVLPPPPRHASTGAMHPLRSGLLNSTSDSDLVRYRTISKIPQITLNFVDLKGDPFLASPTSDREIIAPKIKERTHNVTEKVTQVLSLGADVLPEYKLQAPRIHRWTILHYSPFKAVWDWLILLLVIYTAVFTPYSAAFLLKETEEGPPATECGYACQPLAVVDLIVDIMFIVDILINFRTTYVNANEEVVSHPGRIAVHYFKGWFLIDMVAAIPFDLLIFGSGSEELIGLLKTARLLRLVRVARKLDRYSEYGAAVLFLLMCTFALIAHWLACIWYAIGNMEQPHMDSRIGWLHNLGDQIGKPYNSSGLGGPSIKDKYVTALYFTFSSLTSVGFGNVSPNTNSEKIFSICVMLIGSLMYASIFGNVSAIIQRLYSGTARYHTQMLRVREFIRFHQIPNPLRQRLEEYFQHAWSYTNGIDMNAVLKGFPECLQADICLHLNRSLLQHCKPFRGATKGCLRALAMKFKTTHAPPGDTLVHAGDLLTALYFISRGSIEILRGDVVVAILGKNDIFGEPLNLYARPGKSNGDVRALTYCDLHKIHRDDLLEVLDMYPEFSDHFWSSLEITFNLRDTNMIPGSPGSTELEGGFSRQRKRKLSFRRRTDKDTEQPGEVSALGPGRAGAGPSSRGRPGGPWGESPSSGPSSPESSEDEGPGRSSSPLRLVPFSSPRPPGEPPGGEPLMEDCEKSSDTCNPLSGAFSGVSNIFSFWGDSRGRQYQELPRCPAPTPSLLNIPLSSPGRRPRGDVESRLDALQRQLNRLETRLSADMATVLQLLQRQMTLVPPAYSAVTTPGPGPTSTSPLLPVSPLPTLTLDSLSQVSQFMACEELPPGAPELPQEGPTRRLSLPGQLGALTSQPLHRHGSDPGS

Row | SMILES | hERG current change (%, negative = inhibition) at 10uM [%]
1 | O=C(NNC(=O)c1ccc([N+](=O)[O-])cc1)c1ccc(F)cc1 | 6.25
2 | NNC(=O)CSc1nnc(-c2ccccc2)n1-c1ccccc1 | 8.61
3 | CCOC(=O)c1cnn(CCOC(=O)c2ccccc2F)c1NC(=O)c1ccccc1F | -15.6
4 | COc1ccccc1CC(=O)Nc1cccc(C(=O)Nc2nccs2)c1 | -0.755
5 | Cc1ccc(NC(=O)CCl)c(C)c1 | 21.6
6 | O=C(Nc1cccc(C(F)(F)F)c1)c1csc(-c2ccncc2)n1 | -68.6
7 | CCCOC(=O)c1ccc(NC(=O)c2ccccc2OC)cc1 | 4.44
8 | O=C(c1ccc(Sc2ccc(F)cc2)c([N+](=O)[O-])c1)N1CCOCC1 | -18.5
9 | C/C(=N\NC(=O)c1nc2ccccn2c1C)c1cccc([N+](=O)[O-])c1 | -23.4
10 | CCOC(=O)N1CCN(Cc2ccc(OCC(O)CN3CCCCC3)cc2)CC1 (stereo not drawn) | 15.7
11 | COc1cc(OC)c(OC)cc1CNCCc1cccc(F)c1.O=C(O)C(=O)O | -15.2
12 | COc1ccc(C(=O)NCc2cc(C)nc3ccccc23)cc1 | -13.6
13 | COc1ccc(Br)cc1/C=N/N1C(=O)CSC1=S | 17.3
14 | CC(C)(OC(=O)c1ccc(C(F)(F)F)cc1)c1cc2ccccc2c(=O)o1 | 14.6
15 | CC(=O)c1ccc(OCC(O)CN2CCC(C)CC2)cc1.Cl (stereo not drawn) | -31.6
16 | CCOc1cc(/C=C2/N=C(c3ccc4c(c3)OCO4)OC2=O)ccc1OC(C)=O | 9.87
17 | CCCCN(CC)CCNC(=O)C1CCN(S(=O)(=O)c2cccc3nsnc23)CC1 | -11
18 | CC(C)CC(=O)N1CCN(S(=O)(=O)c2ccccc2)CC1 | 0.444
19 | COc1ccccc1N1CCN(CCN(C(=O)c2ccc(F)cc2)c2ccccn2)CC1.Cl | -78.8
20 | Cc1ccc2[nH]c(CN3CCC(CO)(CC4CCCCO4)CC3)c(C)c2c1 (stereo not drawn) | -43.7
21 | CC(C)(C)NS(=O)(=O)c1cc(C(=O)Nc2sccc2C#N)ccc1Cl | 4.98
22 | CCn1c(COc2ccc(Cl)cc2)nnc1SCC(=O)Nc1ccc2c(c1)OCO2 | 3.98

Row | SMILES | hERG current change (%, negative = inhibition) at 10uM [%]
23 | Cl.Oc1ccc(Nc2nc(N3CCCC3)c3ccccc3n2)cc1 | -70.2
24 | Cc1ccc2nc(-c3ccc(N4C(=O)CC(N5CCN(CCO)CC5)C4=O)cc3)sc2c1 (stereo not drawn) | -3.5
25 | COC(=O)c1ccc(COc2ccccc2/C=C(\C#N)C(=O)Nc2ccc(C)cc2C)cc1 | -11.1
26 | CC(c1ccco1)N(C(=O)c1ccc(S(=O)(=O)N2CCCCC2)cc1)c1ccccn1 (stereo not drawn) | -4.75
27 | O=C(N/N=C/c1ccc(-c2ccccc2[N+](=O)[O-])o1)c1cncc(Br)c1 | -6.97
28 | Cc1csc(NC(=O)CCCNC(=O)c2ccc(Cl)cc2)n1 | -23.6
29 | Cn1nnnc1SCC(=O)N1CCOCC1 | 16.2
30 | Cc1ccc(-n2c(/C=C/c3ccc4c(c3)OCO4)nc3ccccc3c2=O)cc1 | -50.4
31 | CCN(CCCNC(=O)C1CCN(S(=O)(=O)c2cccc3nonc23)CC1)Cc1ccccc1 | -57.2
32 | CCN1CCN(C(=O)/C(C#N)=C/c2ccc(OC(F)F)cc2)CC1.Cl | -74.3
33 | Cc1c(C(=O)Nc2ccc3c(c2)OCCO3)oc2ccc(Br)cc12 | 0.46
34 | COc1ccc(-c2nn(-c3ccccc3)cc2CN(C)CCn2ccnc2C)c(F)c1 | -57.6
35 | COc1cccc(NC(=O)CN(C)C(=O)c2ccc(N3CCCCC3)c([N+](=O)[O-])c2)c1 | -12.9
36 | C=CCn1cc(C(=O)NCCCOC)c(=O)c2cc(S(=O)(=O)N(CC)CC)ccc21 | -30.5
37 | Cc1cccc(C)c1NC(=O)N1C2CCC1CC(O)(c1cccnc1)C2 (stereo not drawn) | 20.2
38 | Cc1cc(NC(=O)c2ccc([N+](=O)[O-])cc2)n(CCC#N)n1 | 11
39 | Cc1ccc(S(=O)(=O)c2cc3c(=O)n4ccccc4nc3n(Cc3ccco3)c2=N)cc1C | -4.4
40 | CCOC(=O)c1sc(=NC(=O)CCSc2ccccc2)n(C)c1C | -11.8
41 | COc1ccc(Oc2ncccc2[N+](=O)[O-])cc1 | 6.57
42 | CN(C)CCCN(Cc1ccccc1)C(=S)Nc1ccc(SC(F)F)cc1 | -75.1
43 | CCOC(=O)c1c(NC(=O)CSc2nnnn2-c2ccccc2)sc2c1CCC(C)C2 (stereo not drawn) | -5.66
44 | CN(C)c1ccc(NC(=O)c2cccc([N+](=O)[O-])c2)c2ccccc12 | -4.86

Row | SMILES | hERG current change (%, negative = inhibition) at 10uM [%]
45 | COc1ccc(C(=O)OCn2nnc3ccccc3c2=O)cc1 | -10.4
46 | CC(C)CN1CCN(Cc2nc3ccccc3s2)CC1CCO (stereo not drawn) | -56.8
47 | COc1ccc(N(CC(=O)NCc2ccc(Cl)cc2)S(=O)(=O)c2c(C)noc2C)cc1 | 15.1
48 | CC1CCCC(C)N1CCCNC(=O)c1ccc2nc(N3CCOCC3)sc2c1 (stereo not drawn) | -10.3
49 | Cc1c(-c2ccncc2)oc2ccc(Br)cc2c1=O | -41.2
50 | O=C(c1cccc(Br)c1)N1CCN(c2cnn(-c3ccccc3)c(=O)c2Cl)CC1 | -47.4
51 | CCOC(=O)c1nnn2c1nc(N1CCN(C)CC1)c1ccccc12 | -4.25
52 | O=C1N(c2ccccc2)C[C@@H]2C[C@@H](c3cccs3)N3CCC[C@@]123 | -11.5
53 | CCOC(=O)C(Cc1ccc(OC)c([N+](=O)[O-])c1)NC(=O)CCC(=O)Nc1ccc(C)cc1 (stereo not drawn) | -26.2
54 | O=C(O)C1(c2ccccc2)CCN(S(=O)(=O)c2ccc(F)c(F)c2)CC1 | 2.44
55 | CCN(CC)S(=O)(=O)c1cccc(C(=O)Nc2nncs2)c1 | 1.66
56 | Fc1cccc(CSc2nnc3ccc(-c4ccncc4)nn23)c1 | -60.4
57 | CC1=C2[C@@H]3OC(=O)[C@H](C)C3CC[C@@]2(C)C=CC1=O (stereo partly drawn) | 27.7
58 | CCCCn1c(SCC(N)=O)nnc1-c1ccco1 | 15.3
59 | O=C(CCN1CCN(S(=O)(=O)c2ccc(Br)cc2)CC1)Nc1ccccc1F | -31.2
60 | CCc1c(C)nc2c(C)cccc2c1SCCC#N | 17.7
61 | CCOC(=O)c1sc2ncnc(N3CCN(CC)CC3)c2c1C | -63.9
62 | FC(F)(F)c1cc(N2CCN(Cc3ccccc3)CC2)c2ccccc2n1 | 10.9
63 | OCCn1nc2c3ccccc3nc-2n(-c2ccccc2)c1=S | -9.49
64 | O=C(Oc1ccc(/C=N/NC(=O)c2ccccc2F)cc1)c1ccccc1 | 10.3
65 | CC(Oc1cccnc1[N+](=O)[O-])C(=O)Nc1ccc(Cl)cn1 (stereo not drawn) | -16.6
66 | Cc1cc(NC(=O)CCN2CC(C)OC(C)C2)ccc1Br.Cl (stereo not drawn) | -7.73

Row | SMILES | hERG current change (%, negative = inhibition) at 10uM [%]
67 | O=P(c1ccccc1)(c1ccccc1)c1nc(-c2ccc(Cl)cc2)oc1N1CCOCC1 | -74.1
68 | C=CCn1c(SC)nc2sc3c(c2c1=O)CCc1ccccc1-3 | 10.3
69 | CCOc1ccc(NC(=O)NCCN2CCN(c3cccc(C)c3C)CC2)cc1 | -24.3
70 | CC(C)Oc1ccc(C(=O)NC2CCN(Cc3ccccc3)CC2)cc1 | -60.8
71 | COCCn1c(-c2ccccc2)nc(=S)c2c1CC(C)(C)OC2 | -11.5
72 | O=C(CSc1ncccn1)Nc1ccc(S(=O)(=O)N2CCCCC2)cc1 | -12.9
73 | O=C(c1nn(Cc2ccccc2)c(=O)c2ccccc12)N1CCN(C/C=C/c2ccccc2)CC1 | -57.7
74 | C=CC#CC1(O)CC(C)[N+](C)(C)CC1C.[I-] (stereo not drawn) | 17.4
75 | C=CCn1c(SCC(=O)Nc2ccc(C(=O)OC(C)C)cc2)nnc1-c1cccs1 | 5.07
76 | COc1ccc(-c2noc(CCC(=O)NCC3CCN(Cc4cccc(C)c4)CC3)n2)cc1 | -60.3
77 | Oc1ccc(N=Nc2n[nH]c(-c3ccccc3)n2)cc1 | 9.94
78 | O=C(N/N=C/c1cccs1)C1CC(=O)N(c2ccccc2)C1 (stereo not drawn) | -8.24
79 | Cc1c2cnn(CC(=O)N3CCC4(CC3)OCCO4)c(=O)c2c(C)n1Cc1ccccc1F | 6.7
80 | CCOC(=O)CNC(=S)N(Cc1ccccc1)Cc1cccs1 | -17.3
81 | Cc1ccc(CNC(=O)/C=C/c2ccc(S(=O)(=O)NCc3ccco3)cc2)cc1 | -1.37
82 | O=C(NC1CC1)C1CCN(c2nc3ccccc3s2)CC1 | -5.63
83 | CC(Sc1nnc2ccccn12)C(=O)NCc1ccc2c(c1)OCO2 (stereo not drawn) | 4.95
84 | Cc1cc(F)ccc1N1CCC(N2CCN(C)C(CCO)C2)CC1 (stereo not drawn) | 22.1
85 | CC1(c2nnc(-c3ccc(F)cc3)o2)CC(c2c(Cl)cccc2Cl)=NO1 (stereo not drawn) | -37
86 | CC(C)CN(C(=O)c1ccc(N2CCCC2=O)cc1)c1c(N)n(Cc2ccccc2)c(=O)[nH]c1=O | 19.6
87 | CN1CCC(CO)(Cc2ccccc2)CC1 | 16.2
